From PubChem BioAssay
Compounds with a hit are over-represented: about 2.2% of the library has one in this group of screens.
EWS-Fli inh: EWS/Fli-driven NR0B1 reporter inhibitors, primary screen, A673 cells, NR0B1 luciferase, luminescence, MLPCN library. viability-normalised. inhibition, % at 12.6 µM. actives 0.67% (n = 350,000). AID 651661, 2012;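 active = mean inhibition of at least 50% after viability correction, with every replicate also passing that limit; inconclusive = mean reaches 50% but only one of two replicates passes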;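 also: firefly luciferase signal divided by Alamar Blue viability fluorescence both relative to DMSO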
LGR2 inh: inhibitors of bursicon-induced LGR2 CRE-luciferase signal, primary screen, cell-based, HEK293, CRE-luciferase reporter, bursicon stimulation; Drosophila bursicon receptor LGR2 (rickets); bursicon-stimulated, 4 h; inhibition, % at 9.99 µM; actives 0.35% (n = 380,000);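 active = drop in luminescence signal, shown as inhibition above about 50% in the replicate tests, limit read from the data, passing the limit was not always enough; inconclusive = probably only some replicates passing the limit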;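 also: agonist challenge used bursicon conditioned medium at about half maximal strength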
PAX8 inh HTS: inhibitors of PAX8-driven TPO luciferase reporter, primary screen, RMG-I cells, single concentration. SteadyGlo, 24 h. inhibition, % at 12.6 µM. actives 1.2% (n = 360,000). AID 652154, 2013;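 active = mean replicate inhibition at least 60% with every replicate also reaching 60%; inconclusive = only one of the two criteria is met; inactive = mean below 60% and not all replicates reaching 60%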;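 also: luciferase light reporting Pax8 driven TPO promoter activity; plate controls were median of neutral control wells for no effect and mitoxantrone controls for full effect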
MITF TRPM1 inh: inhibitors of MITF-dependent TRPM1 promoter reporter, primary screen, cell-based, SK-MEL-5, single point, luciferase. SK-MEL-5 TRPM1 promoter luciferase, 24 h. inhibition, % at 12.5 µM. actives 0.83% (n = 330,000). AID 488899, 2010;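 active = mean inhibition across replicates of 60% or more, whatever share of single replicates reaches that level; inconclusive = some that reach 60%, reason not given; inactive = mean inhibition across replicates below 60%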
Shn3 inh set2: reduction of Shn3 3'UTR firefly luciferase signal, primary screen, Schnurri-3 inhibitor project, cell-based, Clone20 osteoblasts, set 2; Clone20 osteoblast Shn3 3'UTR firefly luciferase, 24 h; inhibition, % at 12.5 µM; actives 0.52% (n = 360,000); AID 588674, 2011;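 active = mean inhibition of at least 75% with every replicate also reaching 75%; inconclusive = mean inhibition at least 75% but some replicate below; inactive = mean inhibition below 75%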;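 also: 0% = median of neutral control wells and 100% = pilot-screen positive control compound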
EBV LMP1 NFkB: EBV LMP1-driven NF-kappaB luciferase reporter inhibitors, primary screen, cell-based, luminescence, single point; LMP1-induced NF-kappaB luciferase reporter cells; inhibition, % at 12.5 µM; actives 0.69% (n = 350,000); in the data active = inhibition above about 41%; inconclusive = no clear call, values can overlap the other calls;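 also: 0% = neutral control wells and 100% = reference inhibitor control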
* hit, by the source's call; ? = inconclusive; / = no result shown.

SMILES	EWS-Fli inh	LGR2 inh	PAX8 inh HTS	MITF TRPM1 inh	Shn3 inh set2	EBV LMP1 NFkB
CC(C)(C)C1CCC(CN2C(Nc3ccccc3)=NC[C@@H]2Cc2ccccc2)CC1 (stereo partly specified)	36	10	16	95*	-13	-12
O=C(Nc1ncc(Br)s1)C(Cc1ccccc1)n1cccc1 (stereo unspecified)	-4	-13	3	-18	-15	91*
NC(=O)c1sc2nc(-c3ccccc3)c3c(c2c1N)CCCC3	2	0	7	2	-11	-6
COc1ccccc1NS(=O)(=O)c1ccc(-c2cnc(C3CC3)o2)cc1	/	-25	41	29	32	9
CCCCC1(Cc2ccc([N+](=O)[O-])cc2)C(=O)N(c2ccccc2)N(c2ccccc2)C1=O	/	/	20	18	92*	27
C[C@@H]1CN([C@@H](C)CO)C(=O)Cc2cc(N(C)C)ccc2O[C@H]1CN(C)S(=O)(=O)c1ccc(Cl)cc1	10	4	15	/	/	/
COc1cc(/C=C/c2cccc[n+]2C)ccc1OCC(=O)Nc1ccccc1C	1	-9	6	-2	-25	-13
C=CCn1c(C)cc(C(=O)CSc2nc3ccccc3[nH]2)c1C	/	60*	/	-1	51	24
CS(=O)(=O)Nc1ccccc1C(=O)NCC1(N2CCCCC2)CCCCC1	3	18	-9	5	4	47*
CCN=C1SC(CC(=O)NC2CCCCC2)C(=O)N1CC (stereo unspecified)	/	21	/	9	2	-3
COC(=O)[C@@]12C[C@@H](CC(=O)N3CCN(C(=O)c4ccco4)CC3)C(=O)N(Cc3ccc4c(c3)OCO4)C1=CCC(C)(C)C2	-1	0	-10	/	/	/
Cc1noc(C)c1NC(=O)Nc1ccc2c(c1)C(=O)N([C@@H](C)CO)C[C@@H](C)[C@@H](CN(C)C(=O)Nc1ccccc1)O2	-3	-25	/	/	/	/
C[C@@H]1CCCCO[C@@H](CN(C)Cc2ccc3c(c2)OCO3)[C@H](C)CN([C@@H](C)CO)C(=O)c2cc(NS(=O)(=O)c3ccc(Cl)cc3)ccc2O1	1	-24	1	/	/	/
Cn1ccnc1/C(=N\NC(=O)c1ccccc1)c1cccc([N+](=O)[O-])c1	2	8	-6	-12	4	7
Cc1cc(N2CCN(Cc3cn(C)nc3-c3cccc(Cl)c3)CC2)cc(C)n1	58*	22	13	10	9	-12
C[C@@H]1CCCCO[C@H](CN(C)C(=O)Nc2ccccc2)[C@@H](C)CN([C@H](C)CO)C(=O)c2cc(NC(=O)Nc3ccc(C(F)(F)F)cc3)ccc2O1	-2	8	12	/	/	/
CCOC(=O)c1c(C)[nH]c(C)c1C(=O)COC(=O)c1ccc([N+](=O)[O-])s1	-3	0	6	76*	-7	-4
O=C(NCCN1CCCCC1)[C@H]1N[C@H]2c3ccc(-c4ccncc4)c(=O)n3C[C@H]2[C@@H]1CO	-9	-15	-10	/	/	/
c1ccc2c(-c3ccncc3)c[nH]c2c1	/	13	/	-13	-9	77*
CC(C)(c1ccccc1)c1ccc(OCC(O)CNC2CCN(Cc3ccccc3)CC2)cc1 (stereo unspecified)	25	104*	80*	79*	37	-13
CC1C/C(=C/c2cccs2)C(=O)/C(=C/c2cccs2)C1 (stereo unspecified)	1	2	72*	-16	-34	-5
O=C1Nc2ccccc2C1Cc1ccccc1 (stereo unspecified)	9	-6	-4	3	12	1
CCc1ccc(CNC(=O)C2CCCN(c3nnc(C)c4c(C)n(-c5ccccc5)nc34)C2)cc1 (stereo unspecified)	35	1	89*	66*	42	17
CC1CCCC(NC(=O)COC(=O)CCC(=O)c2cccs2)C1C (stereo unspecified)	1	11	-4	6	-7	57*
CC(C(=O)N=Nc1c(O)[nH]c2ccccc12)n1cnc2ccccc2c1=O (stereo unspecified)	/	17	8	19	-4	61*
SMILES	EWS-Fli inh	LGR2 inh	PAX8 inh HTS	MITF TRPM1 inh	Shn3 inh set2	EBV LMP1 NFkB
CCOc1cccc(/C=N/NC(=S)Nc2ccccc2[N+](=O)[O-])c1O	31	83*	40	58	24	35
Cc1ccc(S(=O)(=O)N(C)C[C@@H]2Oc3cc(C#Cc4ccncc4)ccc3S(=O)(=O)N([C@H](C)CO)C[C@@H]2C)cc1	28	37	78*	/	/	/
C[C@@H]1CN([C@H](C)CO)C(=O)Cc2cc(NS(=O)(=O)c3cccs3)ccc2O[C@@H]1CN(C)S(=O)(=O)c1cn(C)cn1	0	23	-29	/	/	/
CCN1CCN(c2cc(C)c3cc(NC(=S)N4CCN(c5ccc(F)cc5)CC4)ccc3n2)CC1	7	-8	0	85*	6	-9
CC(=O)/C=C/n1c(=S)oc2ccccc21	/	2	114*	/	/	/
COc1ccc2[nH]c(-c3ccc(C)cc3)cc(=O)c2c1	/	/	/	51	33	43*
Cc1ccc(Nc2nc(N)nc(CCl)n2)c(C)c1	44	-44	106*	-14	-109	33
CCCNC(=O)N1CC2(C1)CN(C(C)=O)[C@H](CO)c1[nH]c3cc(OC)ccc3c12	-3	-21	/	/	/	/
COc1ccc(/C=C2\C(=O)ON=C2c2ccccc2)cc1	22	-13	-59	21	52	-4
C[C@H](CO)N1C[C@H](C)[C@H](CN(C)CC2CC2)Oc2ccc(NC(=O)Cn3cnnn3)cc2CC1=O	-5	-2	/	/	/	/
Cc1ccc2oc(C(F)(F)C(F)F)cc(=O)c2c1	2	-19	-24	-4	-2	-1
Cc1[nH]n(-c2cccc(Cl)c2)c(=O)c1C=NC12CN3CN(CN(C3)C1)C2	/	/	/	-7	-16	14
C[C@@H]1CN([C@@H](C)CO)C(=O)Cc2cc(NC(=O)Nc3ccc(C(F)(F)F)cc3)ccc2O[C@H]1CN(C)S(=O)(=O)c1ccc(F)cc1	0	11	94*	/	/	/
